# HT1080 IDH1KD tx: HT-1080 IDH1 knockdown cell toxicity (counter line); HT-1080 IDH1 knockdown viability, ATP luminescence, 48 h; Potency, µM (doses to about 46.1 µM), for the others: at the top dose activity, negative = toxicity, hits mostly cytotoxic; 360,000 compounds, 2% hits;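 further: 0% = DMSO wells and -100% = cell-free medium wells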
#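 HT-1080-IDH1KD cells (IDH1 knocked down), 750/well in RPMI with 5% FBS, treated with compound 48 h at 37 degrees C. Viability by CellTiter-Glo luminescence, normalised to DMSO and no-cell wells; concentration-response curves classed.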
# TDP1 cell CPT: growth inhibition of DT40 Tdp1-/-;hTDP1 cells with camptothecin (screen for TDP1 inhibitors); chicken DT40 Tdp1-/-;hTDP1 cells + 20 nM CPT, ATP luminescence, 48 h; Potency, µM (titrated, usually from 46.2 µM), without a hit: top-dose activity change, negative = growth inhibition, usual class: inhibitors; 420,000 compounds, 12% hits; AID 686979; further: nearly all actives have a fitted effect of over 55% in size
#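 Cell growth measured by CellTiter-Glo luminescence after a minimum 48 h, 37 C compound exposure with 20 nM CPT in Tdp1-knockout DT40 cells stably expressing hTDP1, seeded 400/well; qHTS titration format.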
# KB-3-1 tox: kills parental KB-3-1 adenocarcinoma cells. KB-3-1 viability, CellTiter-Glo ATP luminescence, 72 h. 400,000 compounds, 1.4% hits. Potency, µM (highest dose often 46.1 µM), usual class: cytotoxic; further: nearly all actives have a fitted effect of over 60% in size
#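 Parental KB-3-1 viability, qHTS format: 72 h compound exposure, 37 °C; CellTiter-Glo; media-only wells and DMSO plates as controls; concentration-effect fits on corrected data.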
# DT40 TDP1 no CPT: qHTS for Inhibitors of human tyrosyl-DNA phosphodiesterase 1 (TDP1): qHTS in cells in absence of CPT; DT40 Tdp1-/- hTDP1 cells, no CPT, ATP luminescence, 48 h; Potency, µM (series often up to 46.2 µM), for inactives: top-dose activity change, negative = growth inhibition, most hits filed as inhibitors; 420,000 compounds, 15% hits; AID 686978, 2013; further: nearly all actives have a fitted effect of over 55% in size
#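 Readout: luminescence from CellTiter-Glo after 30 min in the dark at RT. Cells: DT40 Tdp1-/- with stable hTDP1, 400/well. Exposure: compounds alone, ≥48 hr, 37 °C.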
# HT1080NT lethal: kills 2HG-producing HT-1080-NT fibrosarcoma cells | HT-1080-NT fibrosarcoma viability, CellTiter-Glo ATP luminescence, 48 h | 360,000 compounds, 1.6% hits | Potency, µM (series often up to 46.1 µM), inactives show at the top dose activity, negative = less viability, most hits filed as cytotoxic | AID 686970;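 further: NT is the 2HG producing partner of a matched IDH1 knockdown line; 0% = DMSO-treated cells and -100% = media-only wells without cells; nearly all actives have a fitted effect of over 55% in size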
#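 Toxicity toward the 2HG-producing NT line was scored as %Activity, normalised to DMSO and no-cell wells, from CellTiter-Glo luminescence after 48 hours' treatment.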
# KB-V1 cytotox: kills drug-selected multidrug resistant KB-V1 cells; Potency, µM (series often up to 46.1 µM), most hits filed as cytotoxic; KB-V1 MDR cells viability, CellTiter-Glo, 72 h; 400,000 compounds, 3.4% hits; further: nearly all actives have a fitted effect of over 60% in size
#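 Following 72 h at 37 degrees C with compound, KB-V1 cell viability was read by CellTiter-Glo luminescence, medium being phenol-red-free DMEM plus 10% FBS; concentration-response parameters came from normalized, curve-fitted qHTS data.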
# * hit, by the source's call; i = inactive; ? = inconclusive; · = no result shown; [ ] = remark or other dose. In the library only some 19% were active in any assay of this set; here they are far more common. The call rests on the fitted dose curve; in most records, active means well fitted curve in the direction sought with a large enough effect; inconclusive means small, poorly fitted or top-dose-only effect, or another doubt; inactive means no such curve, though single readings can be large; an effect the other way counts as inactive or inconclusive. Unless noted, on the % scale 0 is the no-effect control and ±100 the full control effect; potency means the concentration at half of the fitted maximal effect.
SMILES,HT1080 IDH1KD tx,TDP1 cell CPT,KB-3-1 tox,DT40 TDP1 no CPT,HT1080NT lethal,KB-V1 cytotox
Cc1ccc(O)c(C(=O)c2cnn(-c3ccccc3)c2)c1,1.4%,7.31µM*,i,11.6µM*,2.3%,?
COc1ccc(Cl)cc1-c1cc(C(=O)Nc2ccccc2)[nH]n1,?,?,i,?,?,i
COc1ccc(NC(=O)N(C)C[C@@H]2Oc3ccc(NC(=O)NC(C)C)cc3CC(=O)N([C@H](C)CO)C[C@@H]2C)cc1,8.4%,-21.0%,i,5.3%,12.0%,i
COCCNc1nc2cc(-c3ccccc3C)sc2c(=O)n1C,-5.2%,18.4µM*,i,?,-7.4%,i
O=c1c2ccccc2c(C=NCc2ccccn2)c(O)n1-c1ccccc1,14.0%,-25.4%,i,?,0.3%,i
CN(CCO)C(=O)c1cn(C2CCN(Cc3ccc(C(F)(F)F)cc3)CC2)nn1,·,-13.5%,·,-14.0%,·,·
COc1ccc(CN2C(=O)C(CC(=O)NCCc3ccccn3)CC(C(=O)N3CCOCC3)=C2C)cc1 (centres undefined),23.1%,0.2%,i,1.1%,18.1%,i
CCCCC(C)(C)[C@H](O)/C=C/[C@H]1[C@H](O)CC(=O)[C@@H]1C/C=C\CCCC(=O)O,·,-3.9%[4.12 µM],·,-10.4%[4.12 µM],·,·
COc1cc(NC(=O)CCc2c(C)nc3cc(-c4ccccc4)nn3c2C)cc(OC)c1OC,·,?,i,20.6µM*,·,i
C[C@H](NC(=O)c1nc[nH]c1C(=O)NCc1ccc(CNC(=O)OC(C)(C)C)cc1)C(=O)OC(C)(C)C,-21.1%,18.4µM*,i,16.4µM*,-13.2%,i
Cc1ccc(OCc2nnc(SCc3ccc(C#N)cc3)n2-c2ccc(C)cc2)cc1,11.2µM*,?,i,16.4µM*,?,i
CC(=O)N1CC(C)Sc2ccc(S(=O)(=O)NCCc3cccc(C)c3)cc21 (centres undefined),-9.8%,?,i,14.6µM*,-17.1%,i
Brc1cc(Br)c[n+](CCc2ccccc2)c1,·,11.2µM*,i,14.1µM*,·,i
CCOc1ccc(OCC)c(NC(=O)CCc2nc3cccnc3n2-c2ccccc2)c1,·,20.6µM*,i,?,·,i
Cn1c(=O)c2cc(C(=O)NC3CCCCCC3)sc2c2ccccc21,·,?,i,18.4µM*,·,i
CCOC(=O)c1ccc(NC(=O)c2cc(S(=O)(=O)N3CCOCC3)ccc2O)cc1,-20.3%,?,i,20.6µM*,-20.2%,i
O=C(Cn1c(=O)c2cccn2c2cccnc21)NCc1cccc(F)c1,·,-24.6%,·,-29.4%,·,·
Cc1nc2ccc(NC(=O)c3ccc([N+](=O)[O-])cc3)cc2[nH]1,?,?,i,16.4µM*,19.0%,i
CCOc1cc(CNc2ccc(S(N)(=O)=O)cc2)ccc1OCC(=O)NC(C)(C)C,-13.4%,-22.6%,i,?,-10.0%,i
CCOC(=O)c1ccc(NC(=O)CC2C(=O)N(c3ccc(F)cc3)C(=O)N2Cc2cccnc2)cc1 (centres undefined),·,18.4µM*,·,14.6µM*,·,·
CC1=C(C(=O)N(C(C)C)C(C)C)CC(CC(=O)NCCc2ccccn2)C(=O)N1Cc1ccccc1 (centres undefined),8.3%,-9.5%,i,-27.9%,11.6%,i
CCn1c(=O)c2cc(C(=O)NCc3cccs3)sc2c2ccccc21,13.9%,2.6%,i,?,8.5%,i
Cc1ccc(C)c(NC(=O)c2cc(S(=O)(=O)N3CCc4ccccc4C3)ccc2F)c1,·,-9.0%,·,-24.5%,·,·
O=S1(=O)CCOC[C@H](CC2CCCCC2)N1Cc1ccccc1F,-4.8%,?,i,20µM*,3.2%,i
CCc1cc2c3c(c(=O)oc2cc1OCC(=O)OC)CCCC3,3.7%,-2.6%,i,-4.2%,4.2%,i
SMILES,HT1080 IDH1KD tx,TDP1 cell CPT,KB-3-1 tox,DT40 TDP1 no CPT,HT1080NT lethal,KB-V1 cytotox
Cc1ccc(-n2nc3ccc(NC(=O)c4cc5ccccc5o4)cc3n2)cc1,·,-22.9%,i,?,·,i
C/C=C/c1cccc(-c2nc(C(=O)NC3CCC3)cc3c2[C@H](CCO)N(S(=O)C(C)(C)C)C3)c1 (some centres undefined),1.2%,?,i,?,-4.2%,i
Cc1n[nH]c(C)c1C(=O)CC1(O)C(=O)N(CCc2ccccc2)c2ccc(Cl)cc21 (centres undefined),-18.8%,?,i,23.1µM*,-27.0%,i
CCCCC[C@H](C)N1C[C@H](COCc2ccccc2)Oc2cc(N3CC[C@@H](O)C3)ccc2S1(=O)=O,?,?,i,?,?,i
CCc1ccc(NC(=O)CN2C(C(=O)OC)=C(c3ccccc3)c3ccccc3S2(=O)=O)cc1,·,0.2%,i,-28.6%,·,?
c1ccc(-n2ncc3c(N4CCN(CCOc5cccc6ccccc56)CC4)ncnc32)cc1,-4.1%,16.4µM*,?,25.9µM*,0.0%,i
COc1cc(OC)c(/C=C/c2nccc3ccccc23)c(OC)c1,·,0.0708µM*,?,0.1µM*,·,i
Fc1ccc2[nH]c3c(N4CCN(c5ccccc5)CC4)ncnc3c2c1,20.6µM*,5.17µM*,i,4.61µM*,?,16.4µM*
COc1cc2cc(CN(Cc3cccs3)C(=S)Nc3ccc(C)cc3)c(=O)[nH]c2cc1OC,-4.9%,25.9µM*,i,16.4µM*,-13.2%,i
COc1ccc(NC(=O)n2ncc3c(C)cccc32)cc1,-11.7%,-29.0%,?,-14.8%,-7.8%,i
CCOC(=O)c1c(C)n(-c2ccccc2)c2ccc(OC(=O)c3c(F)cccc3F)cc12,·,-8.5%,i,-7.0%,·,i
Cn1/c(=N/NC(=O)c2ccccc2Br)sc2ccccc21,5.7%,18.7%,?,-10.6%,19.2%,i
Cc1c(C(=O)Nc2ccc(S(=O)(=O)N(C)C3CCN(C)CC3)cc2)oc2ccccc12,-10.6%,20.6µM*,i,18.4µM*,-10.2%,20.6µM*
Cc1ccccc1CNCCCSc1nnnn1-c1ccccc1,·,-22.6%,i,-27.5%,·,i
O=S1(=O)CCOC[C@H](CC2CCCCC2)N1Cc1ccccc1Br,-2.4%,?,?,20.6µM*,-3.0%,i
Clc1ccccc1-c1cncnc1NCCN1CCOCC1,·,3.26µM*,·,3.66µM*,·,·
O=C1C(=O)N(Cc2cccnc2)C(c2cccc([N+](=O)[O-])c2)/C1=C(/O)c1ccc2c(c1)OCO2 (centres undefined),-0.7%,-11.1%,i,4.2%,-9.6%,i
CC(C)Oc1ccc(C(=O)Nc2c(C(=O)Nc3cccc(F)c3)oc3ccccc23)cc1,·,?,i,?,·,i
COc1ccc(CCn2c(-n3nc(C)cc3C)nc3c2c(=O)[nH]c(=O)n3C)cc1,?,1.84µM*,i,1.64µM*,?,1.64µM*

# Bioassay records (PubChem BioAssay)
